The panel holds about 79,000 compounds, 15% with a hit somewhere; the sample as a whole holds those more often. Values without a mark were called inactive. Activity calls are given as the source filed them. No stated cut-off is given here; in the data, active means growth inhibition above about 70%; inactive means the rest.

Ten molecules from PubChem BioAssay (NCI) can be followed below.

The nature of test [1]: NCI Yeast Anticancer Drug Screen. Data for the rad50 strain (AID 155).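 Further: 0% = growth of vehicle-only cultures of the same strain.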 The settings on record: S. cerevisiae rad50 strain growth inhibition, active compounds read high. A digest of the protocol:
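Inhibition values express reduced yeast growth in compound-treated cultures relative to vehicle-treated controls.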

Test [2] can be described thus: NCI Yeast Anticancer Drug Screen. Data for the mec2-1 strain (AID 157). The settings on record: S. cerevisiae mec2-1 strain, active compounds read high. In short, it runs like this:
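Mutant yeast (mec2-1) grown with compound; growth inhibition relative to vehicle control reported.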

Test [3] in a line: NCI Yeast Anticancer Drug Screen. Data for the sgs1 mgt1 strain (AID 161).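 Further: 0% = growth of cultures given vehicle only.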 As to conditions: S. cerevisiae sgs1 mgt1 strain, active compounds read high. A digest of the protocol: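 Compounds are added to genetically altered yeast, and growth is compared with cultures given vehicle alone to give percent inhibition.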
Test [4] is described as follows: NCI Yeast Anticancer Drug Screen. Data for the cln2 rad14 strain (AID 165).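 Further: 0% = growth equal to vehicle treated cultures.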 The settings on record: S. cerevisiae cln2 rad14 strain, active compounds read high. A digest of the protocol: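 Readout is yeast growth inhibition versus vehicle-treated controls, using a strain with cln2 and rad14 alterations exposed to compound.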
Test [5] in a line: NCI Yeast Anticancer Drug Screen. Data for the bub3 strain (AID 167). As to conditions: S. cerevisiae bub3 mutant strain, active compounds read high. A digest of the protocol:
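Steps: expose the mutant yeast strain to compound; grow alongside vehicle-treated cultures; measure growth; express inhibition against the vehicle cultures.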

Test [6] is described as follows: NCI Yeast Anticancer Drug Screen. Data for the mlh1 rad18 strain (AID 175). As to conditions: S. cerevisiae mlh1 rad18 strain growth inhibition, active compounds read high. In short, it runs like this:
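Genetically defined yeast (DNA repair-deficient) exposed to compounds; growth inhibition determined relative to vehicle.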

[7] abbreviates: at 5.0 µM (retest, dose inferred, filed as 0.5).
Where [8] appears, read: at 50.0 µM (retest, dose inferred, filed as 5.0).

As for `CCOC1NC(=S)N(C2CCCCC2)C1(C)C` (stereo unspecified), the growth inhibition was -2% in test [1] (setting [7]); 10% in test [1] (setting [8]); 10.8% in test [1] (at 50.0 µM); -2% in test [2] (setting [7]); 3% in test [2] (setting [8]); 1.1% in test [2] (at 50.0 µM). Also, the growth inhibition in test [3] (setting [7]) was -1%; in test [3] (setting [8]), 11%; in test [3] (at 50.0 µM), 11.8%; in test [4] (setting [7]) it was -2%; in test [4] (setting [8]), -11%; in test [4] (at 50.0 µM), 75.6% (active). Also, the growth inhibition in test [5] (setting [7]) is -2%; in test [5] (setting [8]), -9%; in test [5] (at 50.0 µM), -19%; in test [6] (setting [7]), -6%; in test [6] (setting [8]), 1%; in test [6] (at 50.0 µM), 16.6%.
Regarding `CC(=O)Oc1c(C)cc(C)cc1Cc1cc(C(C)=O)cc(Cc2cc(C)cc(C)c2OC(C)=O)c1OC(C)=O`, the growth inhibition was 30% in test [1] (setting [7]); 91% (active) in test [1] (setting [8]); 94.5% (active) in test [1] (at 50.0 µM); 17% in test [2] (setting [7]); 88% (active) in test [2] (setting [8]); 93.2% (active) in test [2] (at 50.0 µM). Further, the growth inhibition in test [3] (setting [7]) is 47%; in test [3] (setting [8]), 91% (active); in test [3] (at 50.0 µM) it was 95.6% (active); in test [4] (setting [7]), 28%; in test [4] (setting [8]), 88% (active); in test [4] (at 50.0 µM), 97% (active). The growth inhibition was 22% in test [5] (setting [7]), 87% (active) in test [5] (setting [8]) and 94.3% (active) in test [5] (at 50.0 µM).
In the case of `Nc1ccc(S(=O)(=O)N2CCCc3ccccc32)cc1`, the growth inhibition was 5% in test [1] (setting [7]); 20% in test [1] (setting [8]); 83.7% (active) in test [1] (at 50.0 µM); 7% in test [2] (setting [7]); 21% in test [2] (setting [8]); 56.9% in test [2] (at 50.0 µM). The growth inhibition was 4% in test [3] (setting [7]); 34% in test [3] (setting [8]); 84% (active) in test [3] (at 50.0 µM); 2% in test [4] (setting [7]); 23% in test [4] (setting [8]); 74.2% (active) in test [4] (at 50.0 µM). Further, the growth inhibition in test [5] (setting [7]) was 3%; in test [5] (setting [8]) it was 28%; in test [5] (at 50.0 µM), 82% (active); in test [6] (setting [7]), 7%; in test [6] (setting [8]), 40%; in test [6] (at 50.0 µM), 74.4% (active).
For the molecule `Nc1nc(-c2cccnc2)nc(N)c1N=O`, the growth inhibition was 7% in test [1] (setting [7]); 82% (active) in test [1] (setting [8]); 61.4% in test [1] (at 50.0 µM); 15% in test [2] (setting [7]); 79% (active) in test [2] (setting [8]); 79.2% (active) in test [2] (at 50.0 µM). Besides, the growth inhibition in test [3] (setting [7]) is 15%; in test [3] (setting [8]), 88% (active); in test [3] (at 50.0 µM) it was 70.6% (active); in test [4] (setting [7]), 1%; in test [4] (setting [8]), 90% (active); in test [4] (at 50.0 µM), 66.5%. For the same molecule, the growth inhibition in test [5] (setting [7]) is 36%; in test [5] (setting [8]), 92% (active); in test [5] (at 50.0 µM), 91.1% (active).
Turning to `c1ccc2c(c1)OCC(CN1CCN(CC3COc4ccccc4O3)CC1)O2` (stereo unspecified), the growth inhibition in test [1] (setting [7]) is 41%; in test [1] (setting [8]), 57%; in test [1] (at 50.0 µM), 76.7% (active); in test [2] (setting [7]) it was 36%; in test [2] (setting [8]), 51%; in test [2] (at 50.0 µM), 67%. Further, the growth inhibition in test [3] (setting [7]) was 47%; in test [3] (setting [8]), 55%; in test [3] (at 50.0 µM), 77.7% (active); in test [4] (setting [7]) it was 52%; in test [4] (setting [8]), 58%; in test [4] (at 50.0 µM), 84% (active). The growth inhibition in test [5] (setting [7]) is 47%; in test [5] (setting [8]) it was 60%; in test [5] (at 50.0 µM), 67.9%; in test [6] (setting [7]), 47%; in test [6] (setting [8]), 60%; in test [6] (at 50.0 µM) it was 81.2% (active).
Turning to `c1ccc(OCCCOc2ccccc2)cc1`, the growth inhibition was 4% in test [1] (setting [7]); 2% in test [1] (setting [8]); -4.15% in test [1] (at 50.0 µM); -1% in test [2] (setting [7]); -4% in test [2] (setting [8]); 10.8% in test [2] (at 50.0 µM). Moreover, the growth inhibition is 4% in test [3] (setting [7]); 3% in test [3] (setting [8]); 13% in test [3] (at 50.0 µM); 3% in test [4] (setting [7]); -9% in test [4] (setting [8]); -5.75% in test [4] (at 50.0 µM). For the same molecule, the growth inhibition in test [5] (setting [7]) is 7%; in test [5] (setting [8]), 25%; in test [5] (at 50.0 µM), 10.3%; in test [6] (setting [7]), 2%; in test [6] (setting [8]), -1%; in test [6] (at 50.0 µM), 61.9%.
Take `Cc1ccc(S(=O)(=O)NC2(C=O)CCC(C(C)(C)C)CC2)cc1` (stereo unspecified): the growth inhibition in test [1] (setting [7]) was 15%; in test [1] (setting [8]), 86% (active); in test [1] (at 50.0 µM), 77.7% (active); in test [2] (setting [7]), 20%; in test [2] (setting [8]), 88% (active); in test [2] (at 50.0 µM), 68.4%. Further, the growth inhibition in test [3] (setting [7]) was 25%; in test [3] (setting [8]), 84% (active); in test [3] (at 50.0 µM), 82% (active); in test [4] (setting [7]) it was 20%; in test [4] (setting [8]) it was 92% (active); in test [4] (at 50.0 µM) it was 77.5% (active). The values for the growth inhibition in test [5] (setting [7]), in test [5] (setting [8]) and in test [5] (at 50.0 µM) were 19%, 88% (active) and 84.7% (active), respectively.
On to `CCCCCCC(/C=C/c1ccccc1)=N\O`, for which the growth inhibition was 0% in test [1] (setting [7]); 96% (active) in test [1] (setting [8]); 98.8% (active) in test [1] (at 50.0 µM); -1% in test [2] (setting [7]); 96% (active) in test [2] (setting [8]); 98.7% (active) in test [2] (at 50.0 µM). Besides, the growth inhibition is 6% in test [3] (setting [7]); 96% (active) in test [3] (setting [8]); 98.8% (active) in test [3] (at 50.0 µM); -10% in test [4] (setting [7]); 96% (active) in test [4] (setting [8]); 98.2% (active) in test [4] (at 50.0 µM). The growth inhibition in test [5] (setting [7]) is -2%; in test [5] (setting [8]), 94% (active); in test [5] (at 50.0 µM) it was 98.8% (active); in test [6] (setting [7]), 2%; in test [6] (setting [8]), 95% (active); in test [6] (at 50.0 µM), 99.2% (active).
Consider `CC(/C=C/NNC1=NC(c2ccccc2)C(c2ccccc2)=NN1)Sc1ccccc1N` (stereo unspecified), for which the growth inhibition is 43% in test [1] (setting [7]); 43% in test [1] (setting [8]); 92.8% (active) in test [1] (at 50.0 µM); 22% in test [2] (setting [7]); 22% in test [2] (setting [8]); 93.2% (active) in test [2] (at 50.0 µM). Moreover, the growth inhibition in test [3] (setting [7]) was 31%; in test [3] (setting [8]), 31%; in test [3] (at 50.0 µM) it was 90.7% (active); in test [4] (setting [7]), 18%; in test [4] (setting [8]), 18%; in test [4] (at 50.0 µM), 90.8% (active). In addition, the growth inhibition in test [5] (setting [7]) is 25%; in test [5] (setting [8]) it was 25%; in test [5] (at 50.0 µM), 92.9% (active); in test [6] (setting [7]), 17%; in test [6] (setting [8]), 17%; in test [6] (at 50.0 µM), 91.3% (active).
As for `CCOC(=O)c1sc(N/N=C2\NC(=O)/C(=C/c3ccc([N+](=O)[O-])cc3)S2)nc1C`, the growth inhibition was 13% in test [1] (setting [7]); 74% (active) in test [1] (setting [8]); 92.8% (active) in test [1] (at 50.0 µM); 10% in test [2] (setting [7]); 90% (active) in test [2] (setting [8]); 73.9% (active) in test [2] (at 50.0 µM). The growth inhibition is 12% in test [3] (setting [7]); 92% (active) in test [3] (setting [8]); 97.7% (active) in test [3] (at 50.0 µM); -4% in test [4] (setting [7]); 87% (active) in test [4] (setting [8]); 87.1% (active) in test [4] (at 50.0 µM). In addition, the growth inhibition in test [5] (setting [7]) was -26%; in test [5] (setting [8]), 92% (active); in test [5] (at 50.0 µM), 95.3% (active); in test [6] (setting [7]) it was 22%; in test [6] (setting [8]), 92% (active); in test [6] (at 50.0 µM), 96.2% (active).
